# In publication PMC4336329 (PLoS ONE, 2015):
# Among all 310,000 compounds or so, about 14,000 (4.5%) showed an effect of 50% or more. The effect is printed as a negative number. The sample as a whole holds a higher share of strong results than the screen did.
# Biological target: human ether-à-go-go-related gene (hERG) potassium channel (human, UniProt Q12809)
# Experiment: primary screen, population patch clamp on CHO cells stably expressing hERG; higher = less effect of the substance
# 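Also: peak tail current of the secondary pulse compared with the same well before compound.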
# Sequence of human ether-à-go-go-related gene (hERG) potassium channel (Q12809 whole entry, looked up): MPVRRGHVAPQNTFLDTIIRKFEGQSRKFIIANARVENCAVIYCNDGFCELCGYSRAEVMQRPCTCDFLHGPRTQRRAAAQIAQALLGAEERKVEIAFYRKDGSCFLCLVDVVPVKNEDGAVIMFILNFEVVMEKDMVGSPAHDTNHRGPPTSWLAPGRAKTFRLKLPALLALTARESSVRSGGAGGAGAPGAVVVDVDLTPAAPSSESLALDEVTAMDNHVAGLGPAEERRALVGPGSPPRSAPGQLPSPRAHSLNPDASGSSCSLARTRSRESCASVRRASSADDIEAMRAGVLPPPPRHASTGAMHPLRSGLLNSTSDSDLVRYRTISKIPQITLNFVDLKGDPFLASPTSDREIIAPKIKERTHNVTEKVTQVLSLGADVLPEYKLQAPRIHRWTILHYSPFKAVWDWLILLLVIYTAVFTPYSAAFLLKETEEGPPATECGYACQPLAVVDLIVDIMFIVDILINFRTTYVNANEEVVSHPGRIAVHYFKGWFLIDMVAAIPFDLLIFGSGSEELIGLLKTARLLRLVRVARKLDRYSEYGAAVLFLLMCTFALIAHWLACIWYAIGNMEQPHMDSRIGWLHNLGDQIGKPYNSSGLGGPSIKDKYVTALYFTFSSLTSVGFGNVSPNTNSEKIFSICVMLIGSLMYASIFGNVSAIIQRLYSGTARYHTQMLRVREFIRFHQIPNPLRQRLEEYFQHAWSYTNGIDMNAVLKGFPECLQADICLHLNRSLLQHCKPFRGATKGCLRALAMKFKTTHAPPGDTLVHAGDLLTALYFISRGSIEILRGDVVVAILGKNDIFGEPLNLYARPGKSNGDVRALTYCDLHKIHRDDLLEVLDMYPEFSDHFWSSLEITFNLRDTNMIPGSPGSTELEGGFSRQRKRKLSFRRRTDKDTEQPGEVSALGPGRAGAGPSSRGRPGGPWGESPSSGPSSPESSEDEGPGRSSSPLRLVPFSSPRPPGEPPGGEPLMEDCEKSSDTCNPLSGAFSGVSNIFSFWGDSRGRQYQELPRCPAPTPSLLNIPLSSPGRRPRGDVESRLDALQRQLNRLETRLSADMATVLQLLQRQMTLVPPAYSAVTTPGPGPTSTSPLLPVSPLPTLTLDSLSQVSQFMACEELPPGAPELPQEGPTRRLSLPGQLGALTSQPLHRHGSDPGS
row,SMILES,"hERG current change (%, negative = inhibition) at 10uM"
1,CCCCOC(=O)c1ccc(NC(=O)CSc2nncn2C)cc1,-4.57%
2,Nc1c(C(=O)Nc2ccc(Cl)c(C(=O)O)c2)sc2nc3c(cc12)CCCC3,-3.17%
3,Cc1ccc2c(c1)C(C)CC(C)(C)N2C(=O)CN1CCN(C)CC1.O=C(O)C(=O)O (centres unmarked),-23.6%
4,Cl.c1ccc(CN2CCC3(CCCc4ccccc43)CC2)cc1,-69.6%
5,Cc1cc(C)nc(Sc2nc(C)nc3c2oc2ccccc23)n1,-1.57%
6,Cc1ccc(C(=O)CCC(=O)Nc2cccnc2)cc1C,12.4%
7,Cc1ccc(C(=O)N/C(=C\c2sccc2C)C(=O)NCCCN2CCOCC2)cc1,-17.7%
8,CC1(C)CC(NCCC(c2ccccc2)c2ccco2)CCO1 (centres unmarked),-52.5%
9,O=C(Nc1cccnc1)c1cnn2c(C(F)F)cc(C3CC3)nc12,-57.6%
10,CCOC(=O)N1CCC(NC(=O)CN(c2ccc(C(C)C)cc2)S(=O)(=O)c2c(C)nn(C)c2C)CC1,-10.3%
11,O=C(COC(=O)c1cccc2ccccc12)Nc1cccnc1Cl,0.703%
12,Cc1ccc2oc(=O)cc(CN3CCC(C)CC3)c2c1,10.8%
13,CN(CC(=O)Nc1ccc(F)c(F)c1)S(=O)(=O)c1cccc2nsnc12,-26.1%
14,CN(CC(=O)Nc1ccccc1C(F)(F)F)C(=O)C1CCN(C(=O)c2ccc(Cl)cc2)CC1,-31.8%
15,Cc1nc2ncnn2c(C)c1CCC(=O)N1CCOCC1,1.89%
16,COCCCn1c(SCC(=O)O)nc2cc(OC)c(OC)cc2c1=N,9.07%
17,CCOC(=O)C1CCCN(C(=O)c2ccc(C)c(S(=O)(=O)N3CCCCC3)c2)C1 (centres unmarked),-25.3%
18,O=C(NCCc1cccs1)c1ccc(CS(=O)Cc2ccc(Cl)cc2)o1 (centres unmarked),-20.4%
19,CC(C)(C)c1nc(N)nc(=O)[nH]1,-1.18%
20,Cc1cccc(C(=O)N2CCC(c3nc4ccccc4s3)CC2)c1,-33.7%
21,C=CCn1c(CCNC(=O)c2cccs2)nnc1SCC(=O)Nc1cccc(C(C)=O)c1,7.23%
22,CCOc1cc(/C=C/c2cccc[n+]2C)ccc1O.[I-],24.7%

row,SMILES,"hERG current change (%, negative = inhibition) at 10uM"
1,CCN1CCN(CCNC(=O)Nc2ccc([N+](=O)[O-])cc2)CC1,-12.2%
2,O=C(NCc1ccncc1)c1cncc(Br)c1,10.1%
3,CCc1nnc(NC(=O)CN2CCN(Cc3cccc(OC)c3)CC2)s1,-19%
4,CCc1ccc2c(CN3CCOCC3)cc(=O)oc2c1,-31.7%
5,CCOC(=O)N1CCC(N2CCN(Cc3ccccc3)C(CCO)C2)CC1 (centres unmarked),-9.9%
6,CC(C)(C)c1ccc(C(=O)NNC(=O)c2ccncc2)cc1,15.5%
7,CCN(Cc1ccccc1)S(=O)(=O)c1ccc(C(=O)N(CCCN(C)C)c2nc3cc4c(cc3s2)OCO4)cc1.Cl,-45.2%
8,Cc1cc(C)c[n+](CC(=O)c2ccc(-c3ccccc3)cc2)c1.[Br-],-45.3%
9,CCOc1ccc(CCNC(=O)c2cnccn2)cc1OCC,11.1%
10,N#Cc1c(N)oc(-c2ccco2)c1-c1ccco1,1.98%
11,CCO.CCOC(=O)c1c(-c2ccccc2)oc2ccc(OC(C)C(=O)O)cc12 (centres unmarked),-15%
12,CCc1ccc(NC(=O)CN(c2ccc(OC)cc2)S(=O)(=O)c2c(C)nn(C)c2C)cc1,-4.36%
13,CC(C)Cn1c(N)c(C(=O)COC(=O)c2cccc(Cl)c2)c(=O)n(C)c1=O,-6.08%
14,COc1ccc(OCC(=O)N(Cc2cccs2)C2CCS(=O)(=O)C2)cc1 (centres unmarked),-6.75%
15,CC(=O)COc1ccc2c3c(c(=O)oc2c1C)CCCCC3,-8.54%
16,Cc1ccc(C(=O)Nc2ccccc2N2CCCC2)cc1S(=O)(=O)N1CCOCC1,-51.2%
17,Cc1ccc(-c2nc(C#N)c(N3CCC(C(N)=O)CC3)o2)cc1,-23.7%
18,COc1cnc(-c2ccccn2)nc1N(C)C,-1.39%
19,CCN(CC)CCNC(=O)c1cc([N+](=O)[O-])c(N(C)C)cc1OC.Cl,-12%
20,Nn1c(SCC(=O)N2CCN(S(=O)(=O)c3ccc(Cl)cc3)CC2)nnc1-c1cccs1,-52.1%
21,Cc1cc(C)nc(NC(=O)c2ccccc2O)n1,18.3%
22,COc1ccc(C(=O)NC(C)c2ccc(-n3ccnc3)cc2)c(OC)c1 (centres unmarked),-53.8%

row,SMILES,"hERG current change (%, negative = inhibition) at 10uM"
1,CCNC(=O)c1c(O)c2ccccc2[nH]c1=O,-62.5%
2,CC(NC(=O)C1CC1)C(c1cccs1)N1CCN(c2ccccc2)CC1 (centres unmarked),-0.284%
3,COc1ccccc1-c1noc(-c2ccccc2C(=O)Nc2ccccc2)n1,13.9%
4,c1ccc2c(c1)CCN(c1nc(CN3CCOCC3)nc3sc4c(c13)CCCC4)C2,-60.2%
5,CCOCCCNC(=S)Nc1ccc2nc(N3CCN(CC)CC3)cc(C)c2c1,4.36%
6,COc1ccc(C)cc1S(=O)(=O)N1CCCC(N2CCOCC2)C1 (centres unmarked),13.4%
7,CC(Sc1nc2ccccc2c(=O)n1CC1CCCO1)C(=O)N(C)c1ccccc1 (centres unmarked),-41.6%
8,Cc1nonc1OCCNc1ccc([N+](=O)[O-])c2cccnc12,-18%
9,CCCCNC(=O)NS(=O)(=O)c1ccc(NC(=O)CCC(=O)c2cccs2)cc1,23.1%
10,COc1cccc(CN2CCN(C(=O)CC(C)C)CC2)c1,-13.1%
11,COc1ccc(Br)cc1CN(C)C(=O)Cc1ccc(OC)c(S(=O)(=O)N2CCOCC2)c1,-41%
12,CN(C(=O)COC(=O)c1ccc2c(c1)NC(=O)CS2)C1CCS(=O)(=O)C1 (centres unmarked),31.3%
13,COc1ccc(CCNC(=O)CCCN2C(=O)c3ccccc3C2=O)cc1,2.74%
14,Cc1ccc(Cn2nc(C)c(NC(=O)CSc3nc4c(c(C(F)(F)F)n3)CCc3ccccc3-4)c2C)cc1,13.1%
15,Cc1nc(SCn2nnc3ccccc3c2=O)nc(C)c1C,-12.3%
16,COc1ccc(NC(=S)N(CCN(C)C)C(C)c2ccco2)cc1 (centres unmarked),-16.6%
17,CC1CN(c2ccc(Cl)cc2[N+](=O)[O-])CCN1S(C)(=O)=O (centres unmarked),-41.2%
18,COc1cc([C@@H]2C[C@H]3CN(c4ccccc4)C(=O)[C@]34CCCN24)cc(OC)c1OC,-32%
19,C=CCc1ccc(OCC(O)CN2CCN(Cc3ccc(Cl)cc3)CC2)c(OC)c1.Cl (centres unmarked),-75.7%
20,COC(=O)C1C(=O)C=C(Nc2ccc(F)cc2F)CC1c1ccccc1 (centres unmarked),-16.9%
21,Cc1nc2ccccc2n1C1CCN(C(=O)Nc2ccccc2)CC1,-60.5%
22,CCCCCSc1cc(OC)c(CCN(C)C)cc1OC.O=C(O)/C=C\C(=O)O,-57.9%

row,SMILES,"hERG current change (%, negative = inhibition) at 10uM"
1,COc1ccc(NC(=O)c2ccccc2Oc2ccccc2)c(OC)c1,1.42%
2,COc1ccc(-c2nn(-c3ccccc3)cc2C(=O)NCCCn2ccnc2)cc1,-39.4%
3,CCCn1c2c(c(O)c(C(=O)NCCCN(CC)CC)c1=O)CCCC2.Cl,-55%
4,CCn1c(=O)c2c(nc3n2CCCN3CCc2ccccc2)n(C)c1=O,-21.2%
5,Cc1ccc(CN2CCN(CC(=O)NCc3ccc(Cl)cc3)C2=O)cc1,-50.4%
6,COc1ccc(-c2cc(C(=O)N3CCN(C(=O)c4ccco4)CC3)[nH]n2)cc1,-31.6%
7,c1cncc(CSc2ccc(-c3cccnc3)nn2)c1,9.04%
8,CC(=O)c1ccccc1NC(=O)C1CCCN(C(=O)c2ccc(Cl)cc2)C1 (centres unmarked),-25.6%
9,Cc1ccc(Cl)cc1N1CCN(Cc2cc3c(cc2O)CCC3)CC1,4.92%
10,Cc1cccc(NC(=S)NC(C)C(c2ccccc2)N2CCN(C)CC2)c1C (centres unmarked),-50%
11,N#CC1(NC(=O)COC(=O)c2cc([N+](=O)[O-])ccc2N2CCOCC2)CCCCC1,-55.3%
12,CCOC(=O)C(=CNc1cccnc1Oc1ccc(C)c2c1CCC2)C(=O)OCC,-5.67%
13,COc1cccc(/C=C2/Oc3ccccc3N(CC(=O)NCC3CCCO3)C2=O)c1 (centres unmarked),14%
14,Cc1cc(SCC(=O)NCCC2=CCCCC2)nc2ccccc12,-10.9%
15,COC(=O)c1ccc(OCC2c3cc(OC)c(OC)cc3CCN2C(C)=O)cc1 (centres unmarked),8.8%
16,Cc1cccn2c(=O)c3cc(C(=O)NCc4ccco4)c(=N)n(CCc4ccccc4)c3nc12,-76.5%
17,COc1cc(NC(=O)Cc2ccc(F)cc2)cc(OC)c1OC,16.2%
18,O=C(NCCC1=CCCCC1)c1cccc2c1C(=O)N(C1CCCCC1)C2,9.87%
19,CCOC(=O)c1oc2ccc(Br)cc2c1NC(=O)CN1CCN(C)CC1,-65.8%
20,O=[N+]([O-])c1cc(C(F)(F)F)ccc1NCCOc1ccccc1,-3.64%
